Test results: PubChem BioAssay AID1430 (University of Pittsburgh Molecular Library Screening Center, 2008)
In all, about 220,000 compounds went through this assay and about 240 (0.11%) were called active. Only a selection was taken, and actives are over-represented in it overall. A number with no mark means an inactive call.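 Rule for the calls: active = inhibition of 50% or more in the single-dose primary screen; inactive = inhibition below 50%.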

tested on: hexokinase 1 [Trypanosoma brucei]; test: Trypanosoma brucei hexokinase 1 inhibitors, primary screen, biochemical, G6PDH-coupled NADH absorbance, MLSCN library (AID 1430); details: recombinant TbHK1, G6PDH-coupled NADH A340; at 10 µM; stronger effect = higher value

Q: For COc1cc(NC(=O)COC(=O)c2cnc(C)cn2)c(C)cc1[N+](=O)[O-], which inhibition is on record?
A: -6.37%

Q: Cc1cccc(NC(=S)N2CCC(O)CC2)c1C was tested. Which inhibition did it give?
A: 5.41%

Q: Which inhibition does the source give for C/C(=N\Nc1cccc(C(=O)O)c1)c1ccc2c(c1)Nc1ccccc1S2 here?
A: -4.39%

Q: With COc1ccccc1NC(=O)CC(NCCN(C)C)C(=O)O (stereo unspecified) as the compound, how does the inhibition read?
A: -1.3%

Q: For CC1Cc2ccccc2N1C1=CC(=O)CC(C)(C)C1 (stereo unspecified), which inhibition is on record?
A: -58.2%

Q: With CSc1nnnn1-c1c(C)cc(C)cc1C as the compound, how does the inhibition read?
A: -0.934%

Q: COc1ccc(OCC(O)CNC(=O)Nc2ccc(Cl)cc2)cc1 (stereo unspecified) was tested. Which inhibition did it give?
A: 2.73%

Q: CCC(C)Cn1c(O)cc2nn(-c3nc4ccccc4s3)c(=O)c-2c1C (stereo unspecified) was tested. Which inhibition did it give?
A: -9.68%

Q: With Cc1ccc(C)c(Cn2nnc3c(=O)[nH]c(C(=O)Nc4ccc(F)cc4)nc32)c1 as the compound, how does the inhibition read?
A: 1.66%

Q: For COc1ccc(NC(=O)c2cc3nc(-c4ccccc4)cc(C)n3n2)cc1OC, which inhibition is on record?
A: -16.7%

Q: For Cc1cccc(OC(=O)c2sc3ncn(C)c(=O)c3c2C)c1, which inhibition is on record?
A: 2%

Q: Cc1c(Cl)c([N+](=O)[O-])nn1Cc1ccc(C(=O)N/N=C\c2cc(Cl)ccc2O)o1 was tested. Which inhibition did it give?
A: 0.728%

Q: How did the inhibition turn out when C/C(=N/NC(=O)CSc1ccccn1)c1ccc([N+](=O)[O-])cc1 was run?
A: -9.77%

Q: For CC(=O)Nc1ccc(S(=O)(=O)N(CCc2ccccc2)CC(=O)N/N=C/c2ccc(C(=O)O)cc2)cc1, which inhibition is on record?
A: -12.9%

Q: Cc1ccc(Nc2nc(CSc3nnc(-c4ccncc4)n3-c3ccccc3C)cs2)cc1 was tested. Which inhibition did it give?
A: -6.74%

Q: Which inhibition does the source give for Cc1ccc(Cl)c(OCC(=O)NN2CCN(C)CC2)c1 here?
A: -3.39%

Q: Which inhibition does the source give for Nc1nnnn1/N=C/c1cc([N+](=O)[O-])ccc1O here?
A: -31.3%

Q: Which inhibition does the source give for O=S(=O)(NCc1ccco1)c1cnc(Cl)c(Cl)c1 here?
A: 8.75%

Q: How did the inhibition turn out when COc1ccc(/C=N/S(=O)(=O)c2ccccc2)cc1OC was run?
A: -6.73%

Q: How did the inhibition turn out when OC(CN1C2=NCCCN2c2ccccc21)c1ccc(Br)cc1 (stereo unspecified) was run?
A: -1.72%

Q: Which inhibition does the source give for CCOC(=O)C1CCN(CCC(=O)Nc2cccc(C)c2)CC1 here?
A: -3.14%

Q: For COc1ccc(C(=O)NNc2cc(C)nc(NNC(=O)c3ccc(OC)cc3)n2)cc1, which inhibition is on record?
A: -5.16%

Q: Which inhibition does the source give for COC(=O)C1CCN(CC(N)=O)CC1 here?
A: 60.6% (active)

Q: With Cc1ccc(CNC(=O)COc2ccc(S(=O)(=O)NC(C)C)cc2)cc1 as the compound, how does the inhibition read?
A: -6.99%

Q: COCCNC(=S)N/N=C/c1c(C)[nH]c2ccccc12 was tested. Which inhibition did it give?
A: -58.6%

Q: With NC(=O)c1ccccc1N=Cc1ccc2ccccc2c1 as the compound, how does the inhibition read?
A: 27.1%

Q: For CCOC(=O)c1cccnc1NC(=O)c1ccncc1, which inhibition is on record?
A: -3.95%

Q: For O=C(CCc1[nH]c2ccccc2c1Sc1ccccc1)N(CCO)CCO, which inhibition is on record?
A: 19.8%

Q: Cc1ccc(-n2nc(N)c3c(=O)oc(N(C)C)nc32)cc1 was tested. Which inhibition did it give?
A: 0.228%

Q: O=C(Cn1cnc([N+](=O)[O-])n1)NCCc1ccccc1 was tested. Which inhibition did it give?
A: -4.47%

Q: For O=C1CC(c2cccc(Cl)c2)CC(O)=C1C=Nc1ccccc1 (stereo unspecified), which inhibition is on record?
A: -3.36%

Q: CC(C)COC(=O)n1c(=O)oc2ccc(S(=O)(=O)N3CCCCC3)cc21 was tested. Which inhibition did it give?
A: -6.57%

Q: Which inhibition does the source give for O=C(Nc1cccc2c1N(C(=O)c1ccco1)CCC2)c1ccco1 here?
A: -6.72%

Q: Which inhibition does the source give for O=C(Nc1ccc(N2C(=O)c3cccc4cccc(c34)C2=O)cc1)c1ccc(N2CCCCC2)c([N+](=O)[O-])c1 here?
A: -9.23%

Q: For Cc1ccccc1C(=O)NNC(=O)CN1C(=O)c2ccccc2C1=O, which inhibition is on record?
A: 0.726%

Q: For O=C(CN1C(=O)C2C3C=CC(C3)C2C1=O)NCCc1ccccc1Cl (stereo unspecified), which inhibition is on record?
A: 57.8% (active)

Q: CC1CCN(S(=O)(=O)c2ccc(S(=O)(=O)NCc3cccnc3)cc2)CC1 was tested. Which inhibition did it give?
A: 0.223%

Q: With O=C(O)c1ccc(N=NN2CCOCC2)cc1 as the compound, how does the inhibition read?
A: 11.7%

Q: For Cc1cc(Cl)ccc1OCCCC(=O)NCc1ccncc1, which inhibition is on record?
A: 3.38%

Q: Which inhibition does the source give for COc1ccc(CCNC(=O)CN(c2ccccc2)S(C)(=O)=O)cc1 here?
A: 2.74%

Q: CC1CCCN(C(=O)c2ccc3c(c2)C(=O)N(CCC2=CCCCC2)C3=O)C1 (stereo unspecified) was tested. Which inhibition did it give?
A: 9.11%

Q: Which inhibition does the source give for Cc1ccc(/C=C/C(=O)Nc2ccc([N+](=O)[O-])c(NC(=O)/C=C/c3ccc(C)o3)c2)o1 here?
A: -13.6%

Q: For CCOC(=O)C(=O)Nc1nc(-c2ccccc2)c(CC)s1, which inhibition is on record?
A: -8.25%

Q: C#CCOCCOCCOCCNc1nc(N2CCN(C(=O)[C@H](CCC(=O)O)n3cc(C(N)CO)nn3)CC2)nc(N2CCN(C(=O)[C@H](Cc3ccc(O)cc3)n3cc(C(N)[C@H](C)CC)nn3)CC2)n1 (stereo partly specified) was tested. Which inhibition did it give?
A: -6.04%

Q: CCc1ccc(CNC(=O)CCc2nc(-c3cccs3)no2)cc1 was tested. Which inhibition did it give?
A: -2.08%

Q: For CCCCN(C(=O)c1ccc(OC(F)(F)F)cc1)c1c(N)n(CCC)c(=O)[nH]c1=O, which inhibition is on record?
A: 2.61%

Q: For CCOCCCNC(=O)C(NC(=O)c1ccccc1O)c1ccccc1 (stereo unspecified), which inhibition is on record?
A: -9.74%

Q: How did the inhibition turn out when C/C(=N/NC(=O)c1cc(Cl)ccc1O)C12CC3CC(CC(C3)C1)C2 was run?
A: -5.54%

Q: With O=C(Nc1ccc(S(=O)(=O)N2CCOCC2)cc1)c1ccc2ncsc2c1 as the compound, how does the inhibition read?
A: -11%

Q: For CC1CC(C)CN(S(=O)(=O)c2ccc(C(=O)NN3CCOCC3)cc2)C1 (stereo unspecified), which inhibition is on record?
A: -4.58%

Q: For COc1cccc(/C=N/Nc2cc(C)nc(-c3ccccc3O)n2)c1O, which inhibition is on record?
A: -40%

Q: With Cc1nnsc1S(=O)(=O)Cc1ccccc1Cl as the compound, how does the inhibition read?
A: 5.71%

Q: Which inhibition does the source give for Cc1cc(OC(=O)c2ccccc2)c([N+](=O)[O-])c(=O)[nH]1 here?
A: -5.67%

Q: Which inhibition does the source give for COCCNc1cc(NCCOC)c([N+](=O)[O-])cc1[N+](=O)[O-] here?
A: -26.9%

Q: For Cc1ccc(N(C(=O)Cc2cccs2)C(C(=O)NCC2CCCO2)c2ccncc2)cc1 (stereo unspecified), which inhibition is on record?
A: -7.37%

Q: CC(O)c1nc2c(c(=O)n(C)c(=O)n2C)n1C (stereo unspecified) was tested. Which inhibition did it give?
A: -12.1%

Q: For CCNC(=O)CC1C(=O)N(c2ccc(F)cc2)C(=O)N1Cc1cccs1 (stereo unspecified), which inhibition is on record?
A: -6.58%

Q: Which inhibition does the source give for N#C/C(C(=S)Nc1ccccc1)=C1/NN=C(N2CCOCC2)N1c1ccccc1 here?
A: -22%

Q: O=C1/C(=C\Nc2ccccc2)CCN1c1ncccn1 was tested. Which inhibition did it give?
A: -65.9%

Q: With Cc1cc(=O)oc(C)c1C(=O)NC1CC(C)(C)NC(C)(C)C1 as the compound, how does the inhibition read?
A: -4.42%

Q: How did the inhibition turn out when C/C(=N/Nc1ccc(Cl)cc1)c1cnnc(-c2ccccc2)n1 was run?
A: -3.6%

Q: For COC(=O)c1nc(NC(=O)c2ccc(C(C)(C)C)cc2)n[nH]1, which inhibition is on record?
A: -1.14%

Q: Which inhibition does the source give for COCCCNc1nc2c(-c3cccc(C(F)(F)F)c3)nnn2c2ccccc12 here?
A: -3.92%

Q: Which inhibition does the source give for CCC(CC)C(=O)N1CCN(c2cccc(C)c2C)CC1 here?
A: -4.04%

Q: Which inhibition does the source give for COc1cc(CN(C)Cc2nc3cc(C(F)(F)F)ccc3c(=O)[nH]2)ccc1OC(F)F here?
A: 1.94%

Q: CCN(C(=O)CN1CCN(Cc2ccccc2)CC1)c1c(N)n(Cc2ccccc2)c(=O)[nH]c1=O was tested. Which inhibition did it give?
A: 4.79%

Q: COc1ccc(NS(=O)(=O)c2cc(NC(=O)CC(=O)c3ccc([N+](=O)[O-])cc3)ccc2C)cc1 was tested. Which inhibition did it give?
A: -3.8%

Q: With CC(=O)NC(Cc1ccc(F)c(F)c1)C(=O)NC1CCN(c2nnnn2-c2ccccc2)CC1 (stereo unspecified) as the compound, how does the inhibition read?
A: -4.26%

Q: Which inhibition does the source give for CN(C)CCCO/N=C(\c1ccccc1)c1ccncc1 here?
A: -6.34%

Q: With Cc1nn(-c2ccccc2)c(=O)c2noc(C)c12 as the compound, how does the inhibition read?
A: -6.64%

Q: O=C(/C=C\c1ccc2c(c1)OCO2)NC1(C(=O)Nc2ccc3c(c2)OCCO3)CCCCC1 was tested. Which inhibition did it give?
A: -15.6%

Q: With CCOC(=O)C1(c2ccccc2)NC(c2ccc(N(C)C)cc2)C2C(=O)N(C)C(=O)C21 (stereo unspecified) as the compound, how does the inhibition read?
A: -3.65%

Q: With COC(=O)c1c(NC(=O)COC(=O)[C@@H](NS(=O)(=O)c2ccccc2)C(C)C)sc2c1CCC2 as the compound, how does the inhibition read?
A: -13.7%

Q: Which inhibition does the source give for CCc1ccc(NC2Nc3cc(C)nn3S2)cc1 (stereo unspecified) here?
A: -2.97%

Q: Which inhibition does the source give for Cc1cccc(-n2c(Cc3cc(=O)[nH]c(=O)[nH]3)nnc2SC(C)C)c1 here?
A: -4.19%

Q: Which inhibition does the source give for O=c1c(-c2ccccc2)cnc2n1CCS2 here?
A: -3.12%

Q: For CCOc1cnc(-c2c(-c3ccccc3Cl)noc2C)o1, which inhibition is on record?
A: -3.33%

Q: How did the inhibition turn out when C=C(C)C(=O)Nc1cccc(C2=NOC3(C2)C[C@H](C(N)=O)N(C(=O)C(c2ccccc2)c2ccccc2)C3)c1 (stereo partly specified) was run?
A: 7.7%

Q: With CC1(C)CC(=O)C=C(NCCCNC2CCCCC2)C1 as the compound, how does the inhibition read?
A: 58.6% (active)

Q: How did the inhibition turn out when CC/C(=N\NC(=S)NC(C)C)c1ccc(OC(F)F)cc1 was run?
A: 10.1%

Q: With Cc1cc(C)c2nc(SCC(=O)N(C)C3CCS(=O)(=O)C3)cc(C)c2c1 (stereo unspecified) as the compound, how does the inhibition read?
A: -5.97%

Q: With O=C(O)C(c1ccccc1)C1(O)CCCCC1 (stereo unspecified) as the compound, how does the inhibition read?
A: -7.32%

Q: Which inhibition does the source give for CN(CC#CCC(c1ccccc1)c1ccccc1)C(C)(C)C here?
A: -4.21%

Q: Which inhibition does the source give for Brc1ccc(-c2noc(-c3ccccc3)n2)o1 here?
A: -6.63%

Q: For O=C(COC(=O)[C@H](Cc1ccccc1)NC(=O)c1cccs1)Nc1cc(F)ccc1F, which inhibition is on record?
A: 6.99%

Q: CC1(C)CC(=O)C=C(NCCN2CCNCC2)C1 was tested. Which inhibition did it give?
A: -12.2%

Q: For Cc1ccc(Oc2nc(-c3ccccn3)nc3ccccc23)cc1, which inhibition is on record?
A: -12.7%

Q: How did the inhibition turn out when Cc1onc(C(=O)NCc2ccc(F)cc2)c1[N+](=O)[O-] was run?
A: -2.07%

Q: How did the inhibition turn out when Cc1cc2nc(SCCN3CCOCC3)[nH]c2cc1C was run?
A: 2.94%

Q: Which inhibition does the source give for Cc1cc(C)n2nc(C(=O)N(C)C(c3ccccc3)c3ccccc3)nc2n1 here?
A: 1.27%

Q: How did the inhibition turn out when O=C(Cn1c(N2CCN(C/C=C/c3ccccc3)CC2)nc2ccccc21)c1ccccc1 was run?
A: -2.21%
